# From publication PMC5540273 (PLoS ONE, 2017)
# Key:
# Details in all cases: concentration: 1 μM, replicates: in singlicate; n = 1
# [1] = tested on: KIT
# [2] = tested on: LATS1
# [3] = tested on: LATS2
# [4] = tested on: LCK
# [5] = tested on: LIMK1
# [6] = tested on: LIMK2
# [7] = tested on: T1, LKB1
# T1 construct: gene STK11
# [8] = tested on: T2, LOK
# T2 construct: gene STK10
# [9] = tested on: LRRK2
# [10] = tested on: LTK
# [11] = tested on: LYN
# [12] = tested on: T3, LZK
# T3 construct: gene MAP3K13
# [13] = tested on: MAK
# [14] = tested on: MAP3K15
# [15] = tested on: MAP3K1
# [16] = tested on: MAP3K2
# [17] = tested on: MAP3K3
# [18] = tested on: MAP3K4
# [19] = tested on: MAP4K2
# [20] = tested on: MAP4K3
# 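Also: KINOMEscan kinase panel screen.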
Compound,%Inh [1] [%],%Inh [2] [%],%Inh [3] [%],%Inh [4] [%],%Inh [5] [%],%Inh [6] [%],%Inh [7] [%],%Inh [8] [%],%Inh [9] [%],%Inh [10] [%],%Inh [11] [%],%Inh [12] [%],%Inh [13] [%],%Inh [14] [%],%Inh [15] [%],%Inh [16] [%],%Inh [17] [%],%Inh [18] [%],%Inh [19] [%],%Inh [20] [%]
NC(=O)c1nnc2ccccc2c1N,10,0,0,0,0,5,0,10,75,0,5,0,23,30,28,31,34,15,20,4
COC(=O)c1c(-c2ccccc2)c2cc(C(=O)O)ccc2c(=O)n1Cc1ccccc1,93.1,22,0,0,1,0,0,0,0,0,16,0,0,8,0,0,0,4,0,0
Cc1cc(NCC(c2ccccc2)c2ccccc2)nc(NCc2ccc(C(F)(F)F)cc2)n1 [GW497681],6,0,5,0,0,9,12,0,0,0,0,11,17,0,0,0,0,22,0,0
Cc1cccc(-c2nc(C)cc(Nc3ccncc3)n2)n1 [GSK257997],17,0,0,34,11,19,8,0,0,16,0,0,16,0,21,0,0,14,0,0
O=C(Nc1n[nH]c2cc(-c3cccc(F)c3F)ccc12)C1CC1 [SB-733894],18,0,22,0,0,0,0,0,0,0,0,100,21,0,4,6,30,0,0,12
O=S(=O)(c1ccc(-c2ccnc3[nH]ccc23)cc1)N1CCCC1 [GSK846226],23,0,68,5,7,21,5,0,0,0,0,0,24,0,14,7,0,0,0,0
Nc1ncnc2[nH]c(-c3ccccc3)nc12 [AH5015],21,0,0,26,15,0,0,0,34,91.4,7,0,0,0,16,0,0,0,0,0
Cc1ccc(NC(=O)Nc2cccc(Cl)c2)cc1-c1ccc(C(=O)Nc2ccncc2)cc1 [GSK1398468],99.6,0,0,25,0,12,0,0,0,7,0,0,19,0,0,0,0,7,0,0
Cl.NC(=O)c1cccc(Nc2nccc(Nc3ccc(Oc4cccc(Cl)c4)c(Cl)c3)n2)c1 [GW659008],46,0,0,68,43,4,0,15,11,0,29,19,9,0,3,0,0,33,0,0
Cc1c(Cn2ccn3c(=O)cc(N4CCOCC4)nc23)cccc1C(F)(F)F [GSK2289044],10,0,13,7,0,0,10,0,0,0,22,0,20,0,15,7,0,20,1,0
Nc1nc(-c2nccs2)c(-c2ccnc3ccccc23)s1 [GW693542],0,22,0,13,6,0,0,0,19,4,3,3,46,0,13,0,0,27,0,0
